# Screening data as filed in PubChem.
# Most compounds without a hit are left out; they make up all but 2.6% or so of the library.
# S16 F2sN tox: cytotoxicity in S16 Pmp22-F2sN Schwann cells | S16 Pmp22-F2sN Schwann cells viability, CellTiter-Glo, 24 h | Potency, µM (highest dose often 57.5 µM), for inactives: at the top dose activity change, negative = cytotoxicity, usual class: cytotoxic | 0.48% of 43,000 active | AID 1508642; further: nearly all actives have a fitted effect of over 65% in size
#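 Used to flag compounds lowering reporter output through toxicity, this quantitative HTS measures ATP-based CellTiter-Glo luminescence in S16 Pmp22-F2sN Schwann cells after 24 h compound exposure at 37C.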
# PMP22 txn: modulates PMP22 transcription in S16 Schwann cells; 2% of 43,000 active; S16 Pmp22-F2sN Schwann cells (luciferase reporters placed in the Pmp22 gene), FLuc/NLuc coincidence luminescence, 24 h; AID 1508649; Potency, µM (series often up to 57.5 µM), for inactives: at the top dose activity change, negative = inhibition, most hits filed as inhibitors; active means clear falling dose curves in both reporters; inconclusive means both reporters move, but less clearly or upward; inactive means either reporter flat; the % is the NLuc reporter signal
#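 Transcriptional readout in edited S16(c9) cells: two luciferases reported from the Pmp22 locus, measured in turn after 24 h compound incubation.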
# pS6 MEF inh: mTORC1 pathway inhibition measured by phospho-rpS6. 0.78% of 44,000 active. AID 493208. Potency, µM (top dose mostly 38.3 µM), inactives show at the highest dose activity change, negative = inhibition, actives largely listed as inhibitors. Tsc2-/- p53-/- MEF, phospho-rpS6 immunofluorescence/PI, 24 h;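 further: plate controls were DMSO for no effect and rapamycin for full effect; nearly all actives have a fitted effect of over 50% in size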
#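 Immunofluorescence of rpS6 phosphorylation in Tsc2-/-, p53-/- MEFs after 24 h compound exposure, normalized to propidium iodide signal. Activity is expressed as % positive cells, thresholded with 7.5 nM rapamycin.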
# OvCa metastasis: inhibitors of ovarian cancer cell adhesion and invasion in omental model. 0.1% of 46,000 active. SKOV3ip1-GFP adhesion/invasion on 3D omental model, fluorescence. Potency, µM (highest dose often 45.8 µM), for the others: top-dose activity change, negative = inhibition, actives largely listed as inhibitors;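 further: plate controls were DMSO wells for no effect and tomatine positive control wells for full effect; nearly all actives have a fitted effect of over 65% in size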
#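 Primary human omental fibroblast/mesothelial 3D culture pre-formed 48 h. SKOV3ip1-GFP cells added with compounds (0.36-46 umol/L), incubated 2 h RT/16 h 37 C, fixed; GFP cells quantified at 488/509 nm.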
# Starred values were filed as active, the others as inactive; i = inactive; ? = inconclusive; nt = no result given; [ ] = another dose, or the depositor's remark. Unless noted, the call rests on the fitted dose curve; in most records, active means well fitted curve in the direction sought with a large enough effect; inconclusive means small, poorly fitted or top-dose-only effect, or another doubt; inactive means no such curve, though single readings can be large; an effect the other way counts as inactive or inconclusive. Unless noted, on the % scale 0 is the no-effect control and ±100 the full control effect; potency means the concentration at half of the fitted maximal effect.
SMILES,S16 F2sN tox,PMP22 txn,pS6 MEF inh,OvCa metastasis
Cc1ccc(CN2c3ccccc3-c3nc(SCC(=O)Nc4c(C)cc(C)cc4C)ncc3S2(=O)=O)cc1,28µM*,?,-8%,3%
Cc1[nH]c(C=C2C(=O)Nc3ccc(S(=O)(=O)Cc4c(Cl)cccc4Cl)cc32)c(C)c1C(=O)N1CCC[C@H]1CN1CCCC1,nt,nt,nt,5%
CCN(c1ccccc1)S(=O)(=O)c1cc(C(=O)Nc2ccc(Br)cc2)ccc1F,-17%,?,15µM*,-43%
Oc1cc(-c2nc(-c3ccccc3)[nH]c2-c2ccncc2)ccc1Cl,nt,nt,nt,-11%
CC(C)N(CCCNC(=O)Nc1ccc(C(C)(C)C)cc1)C[C@H]1O[C@@H](n2cc(Br)c3c(N)ncnc32)[C@H](O)[C@H]1O,nt,nt,nt,-26%
COc1cc(C2CC(=O)c3c([nH]c(C(=O)OCC4CCCCC4)c3C)C2)cc(OC)c1OC (stereo not drawn),-11%,5.7µM*,-20%,18%
COc1ccc(S(=O)(=O)NCC(c2ccco2)S(=O)(=O)c2ccc(C)cc2)cc1F (stereo not drawn),?,?,-6%,2%
NC(N)=Nc1nc(CSCCC(N)=NS(N)(=O)=O)cs1,nt,nt,nt,13%
COc1cc(C(=O)Nc2sc3c(c2C#N)CCCC3)c(Br)c(OC)c1OC,?,13µM*,7%,-9%
Oc1ccc(NCc2ccc(OCc3ccccc3)cc2)cc1,10µM*,4.6µM*,15µM*,?
COc1cc(C)c(C=CC(C)=CC=CC(C)=CC(=O)O)c(C)c1C,nt,nt,nt,-22%
Cc1ccc(CN2C(=O)C(=O)c3cc(Br)cc(C)c32)cc1,?,?,?,13µM*
COc1cc(/C=C(\C#N)c2nc3ccc(C)cc3[nH]2)ccc1OCc1ccc(C)cc1,?,?,?,6%
COc1cc2nccc(Oc3ccc(NC(=O)Nc4cc(C)on4)c(Cl)c3)c2cc1OC,nt,nt,nt,5%
Cc1cccc(NC(=O)Cn2cc(C(=O)C3CCCCC3)c3ccccc32)c1C,?,10µM*,-12%,0%
CCOC(=O)c1ccc(NC(=O)c2nc(S(=O)(=O)Cc3ccccc3)ncc2Cl)cc1,5µM*,1.9µM*,?,?
COc1c(C)c2c(c(O)c1CC=C(C)CCC(=O)O)C(=O)OC2,nt,nt,nt,-8%
CN[C@@H]1CN(c2ccc3c(=O)c(C(=O)O)cn(-c4nccs4)c3n2)C[C@@H]1OC,nt,nt,nt,-5%[23.2 µM]
CSc1ccc(CCNC(=O)C(C)n2nc(C)c3sc4ccccc4c3c2=O)cc1 (stereo not drawn),4%,3%,0.52µM*,5%
CC(C)(C)c1ccc(OCC(=O)NCC2(N3CCOCC3)CCCCC2)cc1,?,?,?,i
COc1ccc(-c2nn(C)c3sc(C(=O)Nc4cccc(F)c4)cc23)cc1OC,14µM*,?,?,-35%
COc1ccc(CN(C(=O)Nc2ccc(C)c(F)c2)C2CCN(C(C)=O)CC2)cc1,8%,13%,-1%,1%
CCCCNC(=O)c1nn(-c2ccc(C)cc2)c(=O)c2c1c1ccccc1n2C,16µM*,-20%,1%,7%
CCOC(=O)c1c(NC(=O)COc2ccccc2)sc(C(C)=O)c1C,20%,-8%,-1%,i
Oc1ccc(NCc2ccccc2OCc2ccccc2Cl)cc1,20µM*,7µM*,-28%,-5%
SMILES,S16 F2sN tox,PMP22 txn,pS6 MEF inh,OvCa metastasis
Cc1ccccc1-n1c(Cn2nc(-c3cccc(O)c3)c3c(N)ncnc32)nc2cccc(C)c2c1=O,nt,nt,nt,6%
CCCOc1ccc(C(=O)Nc2ccc(NC(=O)c3ccc(Br)cc3)cc2)cc1,2%,-1%,4%,0%
Cc1ccc(/C=C/c2nc3ccccc3[nH]2)cc1,16µM*,?,14%,?
Cc1cccc(N2CCN(CCNC(=O)Nc3ccc(Cl)cc3)CC2)c1C,?,?,18µM*,?
O=C(Cc1ccc(-c2ccccc2)cc1)NCCS(=O)(=O)N1CCN(c2ccccc2)CC1,-1%,?,0%,-30%
NC1(Cc2ccc(Cl)cc2)CCN(c2ncnc3[nH]ccc23)CC1,nt,nt,nt,8%
CNC(=O)c1ccc2c(c1)N=C(C)c1cc(C)ccc1S2,-7%,-40%,-27%,-5%
Cc1cccc(N2CCN(C(=O)Cn3c(C)c4cnn(-c5ccccc5)c(=O)c4c3C)CC2)c1C,?,12µM*,5%,i
CCOC(=O)c1c(-c2ccccc2)csc1NC(=O)c1nc(S(=O)(=O)CC)ncc1Cl,11µM*,4.5µM*,?,?
Cc1ccc(CNC(=O)c2cn(C)c3ccc(S(=O)(=O)N(C)C4CCCCC4)cc3c2=O)cc1,1%,-25%,-3%,i
Cc1cccc(Cn2nnc(C(=O)Nc3cc(C)ccc3C)c2N)c1,-8%,?,-2%,i
Cc1cccc(N2CCN(C(=O)c3cnn(-c4cccc(Cl)c4C)c3C3CCNCC3)CC2)c1C,?,?,16µM*,?
CCOC(=O)c1cccc(NS(=O)(=O)c2cc(-c3cnc(C4CC4)o3)ccc2C)c1,20µM*,-73%,0%,i
Cc1ccc(CS(=O)(=O)c2ncc(Cl)c(C(=O)Nc3nc4ccc(C)cc4s3)n2)cc1,20µM*,6.5µM*,0%,25µM*
CCS(=O)(=O)c1ncc(Cl)c(C(=O)N(Cc2ccccc2)c2ccc(OC)cc2)n1,4.5µM*,2.2µM*,2.6µM*,?
Cc1cc(-c2ccc(S(=O)(=O)Nc3cccc(C(F)(F)F)c3)s2)on1,-11%,?,-16%,8%
COc1ccc(/C=C(\NC(=O)c2ccccc2)C(=O)NC2CCCCC2)cc1,-2%,-11%,-3%,-4%
COC(=O)c1c(C)oc2ccc(N(C(=O)c3ccncc3)S(=O)(=O)c3cc(C)c(C)cc3C)cc12,?,?,?,i
Cc1nn(-c2ccccc2)c2c1N(CCCC(=O)NCc1ccc(OC(C)C)cc1)C(=O)CS2,10µM*,?,0%,?
Cc1ccc(Cl)cc1NC(=O)CN1C(=O)c2cccc3cccc1c23,9%,?,-5%,5%
Cc1ccc(NC(=O)NCC2CCN(Cc3cccc(Cl)c3)CC2)cc1Cl,?,?,10µM*,i
COc1ccc(Nc2cc(C)nc(-n3nc(C)cc3C)n2)cc1Cl,?,5.5µM*,?,3%
Nc1nc(Cl)nc2c1ncn2[C@@H]1O[C@H](CO)[C@@H](O)[C@H]1F,nt,nt,nt,-3%
CCS(=O)(=O)c1ncc(Cl)c(C(=O)N2CCN(c3ccc(OC)cc3)CC2)n1,7.9µM*,6.6µM*,3.3µM*,?
Fc1ccc(CNc2ncnc3ccc(F)cc23)cc1,nt,nt,nt,2%
